# About 83,000 compounds went through this panel and 20% of them were active in at least one assay; those are over-represented in the sample as a whole.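 Plates (96-well) were seeded with cells, treated with compound at one concentration, and incubated for 48 hours before percent growth was determined.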 Values without a mark were called inactive. Calls of active or inactive are those of the source. How the source made its calls: active means growth percent below 10; inactive means the rest.
# Assays:
# Assay in all cases: NCI-60 one-dose screen, 48 h (100 = growth as untreated, 0 = no growth, -100 = all killed)
# Conditions in all cases: 10 µM unless noted
# [1] = tested on: T-47D breast
# [2] = tested on: BT-549 breast
# [3] = tested on: MDA-MB-435 melanoma
# [4] = tested on: SW-620 colon
# [5] = tested on: MCF7 breast
# [6] = tested on: HCT-116 colon
# [7] = tested on: HCC-2998 colon
# [8] = tested on: KM12 colon
SMILES,growth [1],growth [2],growth [3],growth [4],growth [5],growth [6],growth [7],growth [8]
C=C(C)[C@@H]1CC[C@]2(C(=O)O)CC[C@]3(C)[C@H](CC[C@@H]4[C@@]5(C)C[C@@H](CC#Cc6ccc(Br)cc6)C(=O)C(C)(C)[C@@H]5CC[C@]43C)[C@@H]12,48.3%,69.8%,42.4%,42.1%,49%,39.4%,61.4%,40.3%
BrC(Br)(Br)c1cnc2ccccc2n1,-49.3% (active),74.4%,36.5%,-65% (active),25.8%,-40.3% (active),43.8%,42.7%
O=C1NC(=O)C(=Cc2cn(Cc3ccccn3)c3ccccc23)C(=O)N1,100%,98.8%,101%,105%,87.6%,100%,105%,106%
COc1ccc(/C=C2\COc3ccc(-c4ccccc4)cc3C2=O)cc1O,6.79% (active),2.18% (active),5.12% (active),6.95% (active),0.878% (active),-5.06% (active),43.1%,2.07% (active)
CC(c1ccccc1)n1ccnc1CO (stereo not drawn),104%,113%,98.4%,97.8%,97.3%,104%,90.6%,109%
COc1ccc(-c2nc(N/N=C/c3ccco3)nc(N3CCOCC3)c2C#N)cc1,54.2%,78.5%,91.7%,89.8%,35.2%,89.1%,92.2%,86.7%
COc1cc(COC(=O)CCCCC[P+](c2ccccc2)(c2ccccc2)c2ccccc2)c(OC)c2c1OCO2,14.7%,55.5%,41.8%,58%,47.7%,33.2%,64.9%,36.1%
O=C(N/N=C/c1cccnc1)c1ccccc1Nc1cccc(C(F)(F)F)c1,61.9%,80.7%,26.2%,84.1%,91.8%,85.9%,101%,88.2%
CCC(C)C(N)C(=O)NNc1n[nH]c(=S)n1N (stereo not drawn),104%,104%,103%,96.9%,96.9%,108%,106%,104%
CC(=O)OCC(=O)C1(O)C(C)CC2C3C=C(C)C4=Cc5c(cnn5-c5ccccc5)CC4(C)C3C(O)CC21C (stereo not drawn),40.4%,21.5%,33.7%,-30% (active),12.8%,3.77% (active),13.5%,-28.7% (active)
Cc1[nH]n(-c2cccc(Cl)c2)c(=O)c1/C=C1\C=Nc2ccc(Br)cc21,-47.4% (active),41.5%,43.9%,17.2%,33.9%,-76% (active),63.5%,47.2%
N#Cc1c(NC(=O)c2cccc(Br)c2)sc2c1CCCC2,77.9%,96.7%,10.8%,50.5%,51.8%,74.9%,94.7%,69.5%
COc1ccc(C2CC(n3nnnc3-c3ccccc3)=NN2)cc1 (stereo not drawn),46.3%,81.4%,50.1%,50.6%,62%,50.7%,72.3%,49.3%
CC(C)NC(=O)N1C(=O)CCC1NNC(=O)c1ccc([N+](=O)[O-])cc1 (stereo not drawn),94.9%,102%,98.6%,112%,97.8%,95.7%,98.6%,102%
COc1ccc(Cc2nc3cc(OC)c(OC)cc3c(=O)[nH]2)cc1,96%,159%,87.3%,14.3%,91.6%,72.6%,53.7%,18.9%
O=C1NC(=S)NC(=O)C1=Cc1cccc(C=C2C(=O)NC(=S)NC2=O)c1,97.7%,87.5%,108%,106%,96.8%,-76% (active),107%,107%

SMILES,growth [1],growth [2],growth [3],growth [4],growth [5],growth [6],growth [7],growth [8]
Clc1nc(Nc2ccccc2)nc(Nc2ccccc2)n1,76.1%,90.5%,108%,108%,92.4%,93.2%,93.3%,102%
C#CCNC(=O)[C@H](Cc1ccccc1)NC(=O)[C@]12CC[C@@H](C(=C)C)[C@@H]1[C@H]1CC[C@@H]3[C@@]4(C)Cc5c([nH]c6ccccc56)C(C)(C)[C@@H]4CC[C@@]3(C)[C@]1(C)CC2,75.3%,105%,105%,111%,85.3%,85.9%,109%,103%
CCCNC(=O)Oc1ccc(/C(=C(\C)c2ccccc2)c2ccc(OCCN3CCCCC3)cc2)cc1,38.7%,69.8%,78.8%,80.8%,27.9%,46.5%,86.9%,58.9%
O=C(CN1CCOCC1)Nc1ccc2ncnc(Nc3ccc(OCc4cccc(F)c4)c(Cl)c3)c2c1,18.5%,70.8%,72.1%,109%,54.7%,64.5%,88.6%,83.2%
COc1ccc(C2CC(c3cccc(Nc4ccncc4)c3)=NN2c2ccccc2)cc1 (stereo not drawn),68.9%,-16.1% (active),-57% (active),-72.2% (active),8.74% (active),1.38% (active),-52.5% (active),-18.1% (active)
ClCC1(Cn2cnc3c(Cl)nc(Cl)nc32)COC1,72%,108%,87.6%,66.3%,76.1%,13.7%,-6.15% (active),97.5%
CCCCCCCCCCCCCCCC(=O)OC[C@@]1(O)C[C@@]23CC[C@@H]4C(C)(C)CCC[C@@]4(C)[C@@H]2CC[C@H]1C3,83.5%,86.7%,107%,108%,60.5%,-79.1% (active),118%,111%
CCN1C(=O)N(CC)C2C1NN=c1s/c(=C3\C(=O)Nc4ccccc43)c(=O)n12 (stereo not drawn),15.6%,59.8%,-27.3% (active),26.1%,28.7%,14.2%,31.8%,15.1%
COc1ccncc1C#Cc1cncc(C(=O)Nc2ccc(CN3CCN(C)CC3)c(C(F)(F)F)c2)c1,55.9%,50.9%,15.4%,4.42% (active),6.1% (active),8.44% (active),40.9%,6.75% (active)
O=C1Nc2c(ccc(Cl)c2Cl)/C1=C/c1ccccn1,56.9%,92.1%,77.2%,76.8%,29%,24.2%,85.1%,87.1%
Clc1ccc(C2CC(c3cccc(Nc4ccncc4)c3)=NN2c2ccc(Cl)cc2)cc1 (stereo not drawn),52.2%,-80.2% (active),-79% (active),-67.6% (active),-41.1% (active),-73.2% (active),-74% (active),-77.3% (active)
C#CC(=O)Nc1cccc2c1cc(C)n2-c1nc2c(c(NCc3ccccc3)n1)CCCC2,-41.4% (active),-47.3% (active),-81.4% (active),-59.3% (active),-39.8% (active),-70.3% (active),-89.9% (active),-27.6% (active)
O=C(Nc1nc(-c2ccccc2Cl)cs1)c1cc(-c2ccccc2)nc2ccc(Cl)cc12,74.1%,11.8%,8.05% (active),29.4%,25.8%,4.98% (active),95.5%,84.2%
Nc1ccccc1NC(=O)c1ccc(CN2CCC/C(=C\c3cccc(Cl)c3)C2=O)cc1,32.4%,-9.32% (active),3.87% (active),23.9%,8.72% (active),6.06% (active),12.4%,4.58% (active)
CCCC1C(C(=O)OCC)=C(N)Oc2cc(O)ccc21 (stereo not drawn),88.8%,94%,90.6%,97.1%,103%,88.3%,105%,98.2%

# Source: PubChem BioAssay (NCI)
